Shown are actives, neighbours in structure and some others; about 18% of the full set was active somewhere.
IL1B secr inh: inflammasome signaling inhibition, IL-1 beta readout. THP-1 LPS/ATP IL-1B secretion, AlphaLISA, 16 h; stronger effect = lower value. activity change, % at 57.5 µM. 360,000 compounds, 4.7% hits. AID 743279; in the data active means activity change below about -50%; inconclusive means mostly about -30% to -49%
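THP-1 cells pretreated 1 hr with compounds (up to 57.5 uM final), then stimulated with LPS (250 ng/mL final) plus ATP (1.25 mM final); secreted IL-1B measured by AlphaLISA after 16 hr, decreased signal indicating inhibition.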
CtBP-E1A inh: CtBP/E1A binding inhibition; AID 651724; 340,000 compounds, 0.49% hits; AlphaScreen GST-E1A/His-CtBP binding, 1536-well; stronger effect = lower value; activity change, % (concentration not given with the values); in the data active means activity change below about -65%; inconclusive means mostly about -30% to -63%
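In 5 uL wells, 23 nL compound meets equimolar GST-E1A and His-CtBP (5X stock 125 nM each) for 2 h, 37 °C. Beads (5X, 50 ug/mL) then 1 h, 37 °C, dark.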
Six1-Eya2 blk: blocks human Six1 binding to Eya2; AlphaScreen GST-Six1/His-Eya2 binding, biochemical; stronger effect = lower value; activity change, % (no concentration beside the values); 360,000 compounds, 0.56% hits; in the data active means activity change below about -65%; inconclusive means mostly about -30% to -63%
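AlphaScreen luminescence read after one hour at 37 °C in darkness. Pin-transferred compounds met GST-Six1 and His-Eya2 protein (5X stock 250 nM/500 nM) plus glutathione donor and Ni-chelate acceptor beads (5X, 50 ug/mL).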
TDP1 inh: blocks human tyrosyl-DNA phosphodiesterase 1. AID 485290. 350,000 compounds, 0.28% hits. recombinant TDP1, AlphaScreen DNA substrate cleavage. Potency, µM (series often up to 130 µM), without a hit: at the top dose activity change, negative = inhibition, usual class: inhibitors. Q9NUW8; further: potency means the concentration at half of the fitted maximal effect; nearly all actives have a fitted effect of over 40% in size
Target sequence (Q9NUW8 whole entry, looked up): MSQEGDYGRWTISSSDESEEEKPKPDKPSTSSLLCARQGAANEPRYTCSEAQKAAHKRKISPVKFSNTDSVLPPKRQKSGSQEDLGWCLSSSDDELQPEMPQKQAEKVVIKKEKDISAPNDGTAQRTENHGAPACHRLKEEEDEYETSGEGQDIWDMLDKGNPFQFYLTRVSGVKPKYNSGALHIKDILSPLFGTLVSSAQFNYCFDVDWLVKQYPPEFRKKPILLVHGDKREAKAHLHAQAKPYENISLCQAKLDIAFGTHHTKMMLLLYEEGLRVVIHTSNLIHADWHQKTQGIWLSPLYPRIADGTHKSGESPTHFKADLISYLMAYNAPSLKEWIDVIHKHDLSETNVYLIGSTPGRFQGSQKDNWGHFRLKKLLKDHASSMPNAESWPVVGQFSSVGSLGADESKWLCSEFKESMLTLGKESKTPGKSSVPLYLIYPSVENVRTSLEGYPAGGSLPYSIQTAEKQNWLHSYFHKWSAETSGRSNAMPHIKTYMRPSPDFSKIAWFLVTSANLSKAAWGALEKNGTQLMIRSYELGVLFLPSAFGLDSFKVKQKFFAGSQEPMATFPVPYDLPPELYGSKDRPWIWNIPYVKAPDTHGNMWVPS
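Signal: AlphaScreen proximity between streptavidin donor and anti-FITC acceptor beads on intact substrate. Reaction: Tdp1 1 nM, substrate 15 nM final, 5 min RT after 15 min compound preincubation.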
DT40 TDP1 no CPT: qHTS for Inhibitors of human tyrosyl-DNA phosphodiesterase 1 (TDP1): qHTS in cells in absence of CPT | AID 686978, 2013 | Potency, µM (doses to about 46.2 µM), for inactives: at the highest dose activity change, negative = growth inhibition, actives largely listed as inhibitors | DT40 Tdp1-/- hTDP1 cells, no CPT, ATP luminescence, 48 h | 420,000 compounds, 15% hits; further: potency means the concentration at half of the fitted maximal effect; nearly all actives have a fitted effect of over 55% in size
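Growth kinetics read by CellTiter-Glo luminescence after ≥48 hr at 37 °C. Cells: DT40 Tdp1-/- stably carrying human TDP1, 400 per well, compound exposure in the absence of CPT (DMSO vehicle).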
TDP1 cell CPT: DT40-hTDP1 cell growth loss with CPT. Potency, µM (doses to about 46.2 µM), without a hit: at the highest dose activity change, negative = growth inhibition, usual class: inhibitors. 420,000 compounds, 12% hits. chicken DT40 Tdp1-/-;hTDP1 cells + 20 nM CPT, ATP luminescence, 48 h. AID 686979; further: potency means the concentration at half of the fitted maximal effect; nearly all actives have a fitted effect of over 55% in size
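Cell growth measured by CellTiter-Glo luminescence after a minimum 48 h, 37 C compound exposure with 20 nM CPT in Tdp1-knockout DT40 cells stably expressing hTDP1, seeded 400/well; qHTS titration format.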
The depositor's hits bear a star; ? = inconclusive; . = not tested or not shown; [ ] = dose if it differs, or a comment. Unless noted, the call rests on the fitted dose curve; in most records, active means well fitted curve in the direction sought with a large enough effect; inconclusive means small, poorly fitted or top-dose-only effect, or another doubt; inactive means no such curve, though single readings can be large; an effect the other way counts as inactive or inconclusive. On the % scale 0 is the no-effect control and ±100 the full control effect.

SMILES	IL1B secr inh	CtBP-E1A inh	Six1-Eya2 blk	TDP1 inh	DT40 TDP1 no CPT	TDP1 cell CPT
COc1ccc(CNc2nc(NCc3ccc(OC)cc3)c3[nH]cnc3n2)cc1	10	.	0	6%	29µM*	?
O=S(=O)(c1ccc(F)cc1)N1CCN(CCOc2ccccc2)CC1	-15	3	0	0%	-12%	-1%
CC1CCN(C(=O)Nc2ccc3nsnc3c2)CC1	-6	11	4	0%	-21%	0%
O=C(CC1(O)C(=O)N(CCc2ccccc2)c2ccc(Br)cc21)c1ccc(F)cc1 (stereo not drawn)	.	.	.	.	16µM*	?
Cc1ccc(N(C(=O)CCl)C(C(=O)NC2CCCCC2)c2cccnc2)cc1C (stereo not drawn)	-100*	-3	6	2%	1.6µM*	1.8µM*
O=S(=O)(c1ccccc1)c1nc(-c2ccc(Cl)cc2Cl)oc1N1CCCCCC1	.	.	.	0%	18µM*	23µM*
COc1cc2oc(=O)cc(-c3ccc(-c4ccc(N(C)C)cc4)cc3)c2c(OC)c1OC	13	-4	-4	3%[56.1 µM]	?	?
CCCCN1C(=O)C(O)(CC(=O)c2ccco2)c2cc(Br)ccc21 (stereo not drawn)	81	10	1	0%	4.1µM*	2.6µM*
COc1ccc(C(C)(O)c2nc(-c3ccc(F)c(Cl)c3)cs2)cc1 (stereo not drawn)	29	-4	9	.	?	?
O=c1[nH]c(SCc2ccc(Cl)cc2)nc2c1CCC2	52	1	-1	-4%	?	-17%
CC(C)c1ccc(NC(=O)C(c2ccccc2)N(C)C(=O)CCc2c[nH]c3ccccc23)cc1 (stereo not drawn)	.	-2	-8	.	?	?
Cc1cccc(OCC(=O)Nc2ccc(S(=O)(=O)N3CCCC3)cc2)c1	-10	-6	6	5%	?	?
Cc1cccc(C(=O)NN/C=C/C(=O)c2ccccc2)c1	70	1	-18	3%	26µM*	?
CCOC(=O)c1scc(-c2ccc(C)cc2)c1S(=O)(=O)Nc1ccc(OC)c(Cl)c1	.	.	.	-1%	15µM*	16µM*
C#CCN1C(=O)C(O)(c2c(C)[nH]c3ccccc23)c2ccccc21 (stereo not drawn)	42	0	17	1%	3.3µM*	4.6µM*
CC(CCc1ccccc1)NC(=O)COC(=O)c1cc(NS(=O)(=O)c2ccc(Cl)c([N+](=O)[O-])c2)ccc1O (stereo not drawn)	-98*	12	0	8%	?	?
COc1ccc(-c2nc3ccc(NC(=O)CO)cc3c(=O)n2Cc2cccc(Cl)c2)cc1COc1ccc(NC(C)=O)cc1	.	.	.	-10%	13µM*	11µM*
CCN(CCCNC(=O)C1CCC(=O)N1Cc1ccccc1Cl)c1cccc(C)c1 (stereo not drawn)	0	-8	-11	2%	23µM*	16µM*
Cc1ccc(NC(=S)N(CCCN2CCC(C)CC2)Cc2ccco2)cc1C	-78*	-23	14	3%	?	?
O=C(Nc1cccc(C(=O)NC2CC2)c1)c1ccc(Cl)c(S(=O)(=O)N2CCOCC2)c1	15	.	2	-18%	?	-28%
COC(=O)NC(=S)Nc1ccc(Oc2ccc(Cl)cc2Cl)c(Cl)c1	48	6	-1	5%	4.6µM*	9.2µM*
O=S(=O)(c1ccc(N2CCOCC2)cc1)N1CCOCC1	-10	3	2	6%	-19%	-21%
Cn1nc(-c2ccccc2F)c2cc(C(=O)Nc3cc(F)ccc3F)sc21	.	.	.	-1%	?	?
COCc1c(C(=O)N2CCN(Cc3c(F)cccc3Cl)CC2)oc2ccccc12	-29	1	-7	1%	21µM*	?
Clc1ccc(-n2ncc3c(NCCN4CCOCC4)ncnc32)cc1	?	-2	3	-1%	?	7%
SMILES	IL1B secr inh	CtBP-E1A inh	Six1-Eya2 blk	TDP1 inh	DT40 TDP1 no CPT	TDP1 cell CPT
Cc1ccc(NC(=O)CCC(=O)c2ccc(Cl)s2)nc1	17	.	-1	-13%	-1%	3%
CCOC(=O)c1c(C)sc(Sc2ccc(Cl)cc2[N+](=O)[O-])c1OC	-15	?	?	9%	?	?
CCCCN1C2=NC(c3ccccc3)CN2c2ccccc21 (stereo not drawn)	-27	-2	4	.	26µM*	?
Cc1cc(C)c(S(=O)(=O)N2CCN(S(=O)(=O)N3CCCCCC3)CC2)c(C)c1	8	0	-22	10%	?	?
O=C(Nc1ccc(-c2noc(-c3cccs3)n2)cc1)c1cccnc1	?	-13	-20	3%	29µM*	?
CC(Oc1ccc(Cl)cc1Cl)C(=O)N/N=C1\CCCc2ccccc21 (stereo not drawn)	15	7	1	3%	26µM*	?
O=C(COC(=O)/C=C/c1ccco1)NCCc1ccccc1	-7	4	1	28µM*	3%	-3%
C=CCn1c(O)c(N=NC(=S)Nc2cccc(C)c2)c2ccccc21	-6	4	?	-3%	1.8µM*	2.1µM*
Cc1cccc(NC(=O)c2cc(-c3cc(Cl)ccc3O)n[nH]2)c1	-25	0	2	.	?	?
CCOC(=O)c1c(NC(C)=O)sc2c(O)c(CN3CCN(CC)CC3)ccc12	-63*	25	-4	5%	-17%	?
CN1N=C(C(=O)N2CCc3c([nH]c4ccccc34)C2c2ccccc2Cl)CCC1=O (stereo not drawn)	25	1	0	8%	-22%	2%
O=S(=O)(/N=C(/Nc1cc(N2CCOCC2)ncn1)c1ccccc1)c1ccccc1	18	6	4	-1%	-18%	-20%
O=c1oc2ccccc2n1CCn1c2ccccc2c2nc3ccccc3nc21	-21	11	1	-3%	5.8µM*	16µM*
COc1cccc(C(C)(O)c2nc(-c3ccc(F)cc3OC)cs2)c1 (stereo not drawn)	18	9	1	.	?	23µM*
Cc1ccc(O)c(NC(=O)c2cc(-c3ccc(F)cc3)on2)c1	?	-17	-1	3%	-10%	-19%
CCn1cc(CN2CCC(n3nccc3NC(=O)c3ccccc3C)CC2)c(C)n1	1	6	12	1%	0%	-5%
Cc1ccc(S(=O)(=O)N2CCCCC2)cc1NC(=O)COC(=O)C1CC1	30	0	3	.	?	3%
Cc1ccc(C2c3[nH]c4ccccc4c3C[C@H]3C(=O)N(c4ccccc4C(=O)NCCCN4CCOCC4)C(=O)N23)cc1 (stereo partly drawn)	-23	-10	-7	.	?	12µM*
CC(C)COc1ccc(CN=C(N)N=C(N)N)cc1Cl	?	3	6	2%	4.1µM*	6.5µM*

Screening results as filed in PubChem.
